From PubChem BioAssay (NCATS)
Where “and” joins values, the source holds several entries; their conditions need not be identical. Equal entries are not always repeated. Values without a mark were called inactive. Inconclusive results are not listed. Where a call stands in place of a potency, no number is given. Calls of active or inactive are those of the source. Unless noted, calls follow the shape of the dose curve; as a rule, active = well fitted curve in the direction sought with a large enough effect; inconclusive = small, poorly fitted or top-dose-only effect, or another doubt; inactive = no such curve, though single readings can be large; an effect the other way counts as inactive or inconclusive.

How the values were obtained:
CAOV3 = experiment: Primary qHTS to identify gynecologic anti-cancer compounds using libraries of approved drugs and bioactive compounds (AID 1345084); settings: Gynecologic cancer cell panel viability, ATPlite luminescence, 48 h; series mostly up to 57.5 µM; also: nearly all actives have a fitted effect of over 55% in size
Method in brief: (§1)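 Cells, 1,000 per well, plated 16 h, then exposed 48 h at 37 C to compounds. Viability by ATPlite luminescence after 15 min at room temperature.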

CASKI = experiment: as above; settings: Gynecologic cancer cell panel viability, ATPlite luminescence, 48 h; series mostly up to 57.5 µM
Method in brief: as §1

Es-2 = experiment: as above; settings: Gynecologic cancer cell panel viability, ATPlite luminescence, 48 h; series mostly up to 57.5 µM
Method in brief: as §1

HeLa = experiment: as above; settings: Gynecologic cancer cell panel viability, ATPlite luminescence, 48 h; series mostly up to 57.5 µM
Method in brief: as §1

Hek293T = experiment: as above; settings: Gynecologic cancer cell panel viability, ATPlite luminescence, 48 h, control line for the selectivity index; series mostly up to 57.5 µM
Method in brief: as §1

JEG-3 = experiment: as above; settings: Gynecologic cancer cell panel viability, ATPlite luminescence, 48 h; series mostly up to 57.5 µM
Method in brief: as §1

OV90 = experiment: as above; settings: Gynecologic cancer cell panel viability, ATPlite luminescence, 48 h; series mostly up to 57.5 µM
Method in brief: as §1

PA-1 = experiment: as above; settings: Gynecologic cancer cell panel viability, ATPlite luminescence, 48 h; series mostly up to 57.5 µM
Method in brief: as §1

SKOV3 = experiment: as above; settings: Gynecologic cancer cell panel viability, ATPlite luminescence, 48 h; series mostly up to 57.5 µM
Method in brief: as §1

Tov-21-G = experiment: as above; settings: Gynecologic cancer cell panel viability, ATPlite luminescence, 48 h; series mostly up to 57.5 µM
Method in brief: as §1

Tov112D = experiment: as above; settings: Gynecologic cancer cell panel viability, ATPlite luminescence, 48 h; series mostly up to 57.5 µM
Method in brief: as §1

[1] = Drug repurposing screens with cells derived from glioblastoma tumor samples (AID 1345199); settings: GBM patient neurospheres viability, ATP luminescence, 48 h; also: nearly all actives have a fitted effect of over 40% in size; also: potency is read from the fitted curve at half-maximal effect
Method in brief: (§2)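 Four patient lines of CD133+ GBM neurospheres were screened at several concentrations; hits were retested in those lines plus three slower-growing GBM lines, using 48-hour treatment and ATP-based viability.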

astro = experiment: as above; settings: viability, ATP luminescence, 48 h; series mostly up to 45.9 µM
Method in brief: as §2

[2] = target: Nuclear receptor subfamily 1 group I member 2 (Rattus norvegicus) (UniProt Q9R1A7); experiment: qHTS assay for small molecule activators of the rat pregnane X receptor (rPXR) signaling pathway (AID 651751; call rule not given here); settings: rPXR reporter cells, luciferase (One-Glo), 24 h
[3] = qHTS assay for small molecule activators of the human pregnane X receptor (PXR) signaling pathway (AID 720659; call rule not given here)
[4] = at 45.9 µM (top of the series), tumour line B
[5] = at 45.9 µM (top of the series), tumour line D
[6] = at 46.1 µM (top of the series), tumour line C
[7] = at 46 µM (top of the series), tumour line A

Sequence of Nuclear receptor subfamily 1 group I member 2 (Rattus norvegicus) (Q9R1A7 whole entry, looked up): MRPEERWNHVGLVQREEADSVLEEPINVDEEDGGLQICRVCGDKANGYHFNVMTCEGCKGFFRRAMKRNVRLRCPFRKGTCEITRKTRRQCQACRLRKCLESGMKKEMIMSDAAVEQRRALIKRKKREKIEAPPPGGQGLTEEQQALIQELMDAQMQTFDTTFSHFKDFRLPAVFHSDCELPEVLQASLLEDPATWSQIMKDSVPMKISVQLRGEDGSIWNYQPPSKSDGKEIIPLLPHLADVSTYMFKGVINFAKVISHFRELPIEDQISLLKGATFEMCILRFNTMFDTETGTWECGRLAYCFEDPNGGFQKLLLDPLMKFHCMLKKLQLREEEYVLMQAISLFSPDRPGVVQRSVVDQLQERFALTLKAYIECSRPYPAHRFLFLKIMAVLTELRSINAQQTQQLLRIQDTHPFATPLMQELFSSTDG

CN1CC(=O)N/C1=N/C(=O)Nc1cccc(Cl)c1
Potency (CAOV3): inactive | Potency (CASKI): inactive | Potency (Es-2): inactive | Potency (HeLa): inactive | Potency (Hek293T): inactive | Potency (JEG-3): inactive | Potency (OV90): inactive | Potency (PA-1): inactive | Potency (SKOV3): inactive | Potency (Tov-21-G): inactive | Potency (Tov112D): inactive | activity, negative = cell killing [1, 4]: -4.72% and 3.17% | activity, negative = cell killing [1, 5]: -5.4% and -21.8% | activity, negative = cell killing [1, 6]: -23.8% and 2.92% | Potency (astro): inactive

O=C(O)Cc1cccc(-c2cc(CCCCCCc3ccc(O[C@H]4O[C@H](CO)[C@@H](O)[C@H](O)[C@@H]4O)c(-c4cccc(CC(=O)O)c4)c3)ccc2O[C@H]2O[C@H](CO)[C@@H](O)[C@H](O)[C@@H]2O)c1
activity change, negative = cytotoxicity (CAOV3): 12.9% [at 0.462 µM] | activity change, negative = cytotoxicity (CASKI): -1.06% [at 0.462 µM] | activity change, negative = cytotoxicity (Es-2): 2.88% [at 0.462 µM] | activity change, negative = cytotoxicity (HeLa): 7.81% [at 0.462 µM] | activity change, negative = cytotoxicity (Hek293T): 0.655% [at 0.462 µM] | activity change, negative = cytotoxicity (JEG-3): 24.2% [at 0.462 µM] | activity change, negative = cytotoxicity (OV90): 11.3% [at 0.462 µM] | activity change, negative = cytotoxicity (PA-1): 22.2% [at 0.462 µM] | activity change, negative = cytotoxicity (Tov-21-G): 4.72% [at 0.462 µM] | activity change, negative = cytotoxicity (Tov112D): 13.8% [at 0.462 µM] | activity, negative = cell killing [1, 4]: -15% | activity, negative = cell killing [1, 5]: -11.6% | activity, negative = cell killing [1, 7]: -35.4% | activity, negative = cell killing [1, 6]: 0.695% | Potency (astro): inactive

CC1(C)[C@@H](O[C@H]2O[C@H](C(=O)O)[C@@H](O)[C@H](O)[C@H]2O[C@@H]2O[C@H](C(=O)O)[C@@H](O)[C@H](O)[C@H]2O)CC[C@]2(C)[C@H]3C(=O)C=C4[C@@H]5C[C@@](C)(C(=O)O)CC[C@]5(C)CC[C@@]4(C)[C@]3(C)CC[C@@H]12
Potency (CAOV3): inactive | Potency (CASKI): inactive | Potency (Es-2): inactive | Potency (HeLa): inactive | Potency (Hek293T): inactive | Potency (JEG-3): inactive | Potency (OV90): inactive | Potency (PA-1): inactive | Potency (Tov-21-G): inactive | Potency (Tov112D): inactive | activity, negative = cell killing [1, 4]: -9.84% | activity, negative = cell killing [1, 5]: 5.57% | activity, negative = cell killing [1, 7]: -2.05% | activity, negative = cell killing [1, 6]: 21.2%

O=C(O)c1cc(O)c(O)c(O)c1
Potency (CAOV3): inactive | Potency (CASKI): inactive | Potency (Es-2): inactive | Potency (HeLa): inactive | Potency (Hek293T): inactive | Potency (JEG-3): inactive | Potency (OV90): inactive | Potency (PA-1): inactive | Potency (Tov-21-G): inactive | Potency (Tov112D): inactive | activity, negative = cell killing [1, 4]: -10.4% | activity, negative = cell killing [1, 5]: -20.6% | activity, negative = cell killing [1, 6]: 20.7% | max response [2]: -9.5% | outcome [3]: inactive

N=C(N)N
Potency (CAOV3): inactive | Potency (CASKI): inactive | Potency (Es-2): inactive | Potency (HeLa): inactive | Potency (Hek293T): inactive | Potency (JEG-3): inactive | Potency (OV90): inactive | Potency (SKOV3): inactive | Potency (Tov-21-G): inactive | Potency (Tov112D): inactive | activity, negative = cell killing [1, 4]: -7.3% | activity, negative = cell killing [1, 5]: -23.5% | activity, negative = cell killing [1, 7]: -16.6% | activity, negative = cell killing [1, 6]: -13.1% | Potency (astro): inactive

S=c1[nH]c2ccccc2s1
Potency (CAOV3): inactive | Potency (CASKI): inactive | Potency (Es-2): inactive | Potency (HeLa): inactive | Potency (Hek293T): inactive | Potency (JEG-3): inactive | Potency (OV90): inactive | Potency (PA-1): inactive | Potency (Tov-21-G): inactive | Potency (Tov112D): inactive | activity, negative = cell killing [1, 4]: -16.2% | activity, negative = cell killing [1, 6]: -8.66% | Potency ([1]; tumour line A): 39.8 µM (active) | max response [2]: 4.63% and 1.9% | outcome [3]: inactive

C[C@H](O)[C@H](O)[C@H]1CNc2nc(N)[nH]c(=O)c2N1
Potency (CAOV3): inactive | Potency (CASKI): inactive | Potency (Es-2): inactive | Potency (HeLa): inactive | Potency (Hek293T): inactive | Potency (JEG-3): inactive | Potency (OV90): inactive | Potency (PA-1): inactive | Potency (SKOV3): inactive | Potency (Tov-21-G): inactive | Potency (Tov112D): inactive | activity, negative = cell killing [1, 4]: -2.46% | activity, negative = cell killing [1, 5]: 16.1% | activity, negative = cell killing [1, 7]: -18.9% | activity, negative = cell killing [1, 6]: 11.1% | Potency (astro): inactive

O=C(O)[C@H](CC(=O)N1C[C@H]2CCCC[C@H]2C1)Cc1ccccc1
Potency (CAOV3): inactive | Potency (CASKI): inactive | Potency (Es-2): inactive | Potency (HeLa): inactive | Potency (Hek293T): inactive | Potency (JEG-3): inactive | Potency (OV90): inactive | Potency (PA-1): inactive | Potency (SKOV3): inactive | Potency (Tov-21-G): inactive | Potency (Tov112D): inactive | activity, negative = cell killing [1, 4]: -13.2% | activity, negative = cell killing [1, 5]: -11.7% | activity, negative = cell killing [1, 7]: -25.9% | activity, negative = cell killing [1, 6]: -20.5% | Potency (astro): inactive

COc1cc2c3cc1Oc1cc(ccc1O)C[C@@H]1c4c(cc(OC)c(O)c4Oc4ccc(cc4)C[C@@H]3N(C)CC2)CC[N+]1(C)C
Potency (CAOV3): inactive | Potency (CASKI): inactive | Potency (Es-2): inactive | Potency (HeLa): inactive | Potency (Hek293T): inactive | Potency (JEG-3): inactive | Potency (OV90): inactive | Potency (PA-1): inactive | Potency (SKOV3): inactive | Potency (Tov-21-G): inactive | Potency (Tov112D): inactive | activity, negative = cell killing [1, 4]: 1% | activity, negative = cell killing [1, 5]: -8.25% | activity, negative = cell killing [1, 6]: 7.69% | Potency (astro): inactive

CN1[C@@H]2CC[C@H]1CC(OC(=O)C(CO)c1ccccc1)C2 (stereo partly specified)
Potency (CAOV3): inactive | Potency (CASKI): inactive | Potency (Es-2): inactive | Potency (HeLa): inactive | Potency (Hek293T): inactive | Potency (JEG-3): inactive | Potency (OV90): inactive | Potency (PA-1): inactive | Potency (SKOV3): inactive | Potency (Tov-21-G): inactive | Potency (Tov112D): inactive | activity, negative = cell killing [1, 4]: -12.1% and -3.29% | activity, negative = cell killing [1, 5]: -9.67% and -14.2% | activity, negative = cell killing [1, 6]: 4.75% and 11.7% | Potency (astro): inactive | outcome [3]: inactive

c1ccc2sc(SN3CCOCC3)nc2c1
Potency (CAOV3): inactive | Potency (CASKI): inactive | Potency (Es-2): inactive | Potency (HeLa): inactive | Potency (Hek293T): inactive | Potency (JEG-3): inactive | Potency (OV90): inactive | Potency (PA-1): inactive | Potency (Tov-21-G): inactive | Potency (Tov112D): inactive | activity, negative = cell killing [1, 4]: -16.5% | activity, negative = cell killing [1, 5]: -19.8% | activity, negative = cell killing [1, 6]: -23.9%

COC(=O)C1=C(C)NC(C)=C(C(=O)OCC(C)C)C1c1ccccc1[N+](=O)[O-] (stereo unspecified)
Potency (CAOV3): inactive | Potency (CASKI): inactive | Potency (Es-2): inactive | Potency (HeLa): inactive | Potency (Hek293T): inactive | Potency (JEG-3): inactive | Potency (OV90): inactive | Potency (PA-1): inactive | Potency (Tov-21-G): inactive | Potency (Tov112D): inactive | activity, negative = cell killing [1, 6]: -13.4% | Potency ([1]; tumour line A): 10 µM (active) | Potency ([1]; tumour line D): 14.1 µM (active)

c1ccc2sc(SSc3nc4ccccc4s3)nc2c1
Potency (CAOV3): inactive | Potency (CASKI): inactive | Potency (Es-2): inactive | Potency (HeLa): inactive | Potency (Hek293T): inactive | Potency (JEG-3): inactive | Potency (OV90): inactive | Potency (PA-1): inactive | Potency (SKOV3): inactive | Potency (Tov-21-G): inactive | Potency (Tov112D): inactive | activity, negative = cell killing [1, 4]: -16.9% | activity, negative = cell killing [1, 5]: -20.4% | activity, negative = cell killing [1, 7]: -26.6% | activity, negative = cell killing [1, 6]: -28% | Potency (astro): inactive | max response [2]: -2.5% and 11.1% | outcome [3]: inactive
